Assay results published in PubChem BioAssay AID1159580 (chemical genetic matrix, 2015).
About 2,000 (36%) of roughly 5,500 compounds were called active. Another 18% or so got no clear call; they are omitted. No stated cut-off is given here; in the data, active means normalized growth mostly below about 0.91 (no sharp cut-off); inconclusive means no clear call, values can overlap the other calls; inactive means mostly above about 0.92. The list shows a part of the results.

Experiment: chemical genetic growth profiling, strain panel (AID 1159580);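 further: tested at 20 µM; growth read once vehicle control cultures reached saturation at 30 °C; 1 = growth at the plate median or of vehicle wells; lower values mean less growth of the strain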
Details: S. cerevisiae deletion strains, growth OD

Measured: normalized growth

COc1ccc(C(=O)CSC2=NCCc3ccccc32)cc1
inactive: locus YAR019C, strain CDC15, active compounds read low 0.975 | locus YBL105C, strain PKC1, active compounds read low 0.982 | locus YBR135W, strain CKS1, active compounds read low 0.959 | locus YBR136W, strain MEC1, active compounds read low 0.978 | locus YBR160W, strain CDC28, active compounds read low 0.974 | locus YDL017W, strain CDC7, active compounds read low 0.98 | locus YDL028C, strain MPS1, active compounds read low 0.97 | locus YDL101C, strain DUN1, active compounds read low 0.976 | locus YDL108W, strain KIN28, active compounds read low 0.968 | locus YDL132W, strain cdc53, active compounds read low 0.974 | locus YDL214C, strain PRR2, active compounds read low 0.999 | locus YDR052C, strain DBF4, active compounds read low 0.983 | locus YDR054C, strain cdc34, active compounds read low 0.978 | locus YDR226W, strain ADK1, active compounds read low 0.971 | locus YDR477W, strain SNF1, active compounds read low 1 | locus YER123W, strain YCK3, active compounds read low 1.02 | locus YER133W, strain GLC7, active compounds read low 1.01 | locus YFL009W, strain cdc4, active compounds read low 0.968 | locus YFL029C, strain CAK1, active compounds read low 0.972 | locus YFR003C, strain YPI1, active compounds read low 0.979 | locus YFR019W, strain FAB1, active compounds read low 1.04 | locus YFR028C, strain CDC14, active compounds read low 0.982 | locus YGR040W, strain KSS1, active compounds read low 1 | locus YGR052W, strain FMP48, active compounds read low 1.13 | locus YGR092W, strain DBF2, active compounds read low 0.984 | locus YHR030C, strain SLT2, active compounds read low 1.01 | locus YHR079C, strain IRE1, active compounds read low 1 | locus YHR082C, strain KSP1, active compounds read low 1.04 | locus YHR205W, strain SCH9, active compounds read low 0.938 | locus YIL147C, strain SLN1, active compounds read low 0.971 | locus YJL095W, strain BCK1, active compounds read low 0.969 | locus YJL128C, strain PBS2, active compounds read low 0.951 | locus YJL157C, strain FAR1, active compounds read low 0.995 | locus YJR016C, strain ILV3, active compounds read low 0.972 | locus YJR066W, strain TOR1 (second series), active compounds read low 1 | locus YJR066W, strain TOR1, active compounds read low 0.985 | locus YKL048C, strain ELM1, active compounds read low 1.03 | locus YKL067W, strain YNK1, active compounds read low 0.997 | locus YKL101W, strain HSL1, active compounds read low 0.98 | locus YKL193C, strain SDS22, active compounds read low 0.966 | locus YKL203C, strain TOR2, active compounds read low 1.05 | locus YLR113W, strain HOG1, active compounds read low 0.99 | locus YLR133W, strain CKI1, active compounds read low 1.01 | locus YLR403W, strain SFP1, active compounds read low 1.01 | locus YML070W, strain DAK1, active compounds read low 1 | locus YMR001C, strain CDC5, active compounds read low 0.962 | locus YMR205C, strain PFK2 (second series), active compounds read low 0.998 | locus YMR277W, strain FCP1, active compounds read low 0.968 | locus YNL006W, strain LST8, active compounds read low 0.969 | locus YNL020C, strain ARK1, active compounds read low 1.02 | locus YNL161W, strain CBK1, active compounds read low 0.964 | locus YNL183C, strain NPR1, active compounds read low 0.977 | locus YNL207W, strain RIO2, active compounds read low 0.977 | locus YNL222W, strain SSU72, active compounds read low 0.976 | locus YNL307C, strain MCK1 (second series), active compounds read low 1.02 | locus YOL078W, strain AVO1, active compounds read low 0.966 | locus YOL136C, strain PFK27, active compounds read low 1.02 | locus YOR061W, strain CKA2, active compounds read low 0.967 | locus YOR119C, strain RIO1, active compounds read low 1.07 | locus YOR231W, strain MKK1, active compounds read low 0.966 | locus YOR329C, strain SCD5, active compounds read low 0.982 | locus YPL031C, strain PHO85, active compounds read low 0.997 | locus YPL153C, strain RAD53, active compounds read low 1 | locus YPL204W, strain HRR25, active compounds read low 1.02 | locus YPL209C, strain IPL1, active compounds read low 0.973 | locus YPL256C, strain CLN2, active compounds read low 1.07 | locus YPR025C, strain CCL1, active compounds read low 0.97 | locus YPR106W, strain ISR1, active compounds read low 0.986 | locus YPR111W, strain DBF20, active compounds read low 0.97 | strain NNK1, active compounds read low 0.995 | strain TSCII, active compounds read low 0.964
